Experimental data as given in PubChem BioAssay (EPA / NIEHS).
Inconclusive results are not listed. The source made the active and inactive calls. Rule for the calls: active = hit-call score of the fitted dose curve at least 0.9, where 1 is the maximum; inconclusive = response in the unintended direction; inactive = score below 0.9.

Columns and labels:
[1] = target: Androgen Receptor/SRC-1 Co-activator, AR (gene 367) (UniProt P10275); assay: OT_AR_ARSRC1_0960: Odyssey Thera (OT) 16-hour HEK293T Protein-Complementation Assay for Androgen Receptor/SRC-1 Co-activator (AID 2283353);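 note: actives raise the signal above DMSO so potency reflects increased AR and SRC-1 complex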
Chain of Androgen Receptor/SRC-1 Co-activator, AR (gene 367) (P10275 whole entry, looked up, the tested form may be a part): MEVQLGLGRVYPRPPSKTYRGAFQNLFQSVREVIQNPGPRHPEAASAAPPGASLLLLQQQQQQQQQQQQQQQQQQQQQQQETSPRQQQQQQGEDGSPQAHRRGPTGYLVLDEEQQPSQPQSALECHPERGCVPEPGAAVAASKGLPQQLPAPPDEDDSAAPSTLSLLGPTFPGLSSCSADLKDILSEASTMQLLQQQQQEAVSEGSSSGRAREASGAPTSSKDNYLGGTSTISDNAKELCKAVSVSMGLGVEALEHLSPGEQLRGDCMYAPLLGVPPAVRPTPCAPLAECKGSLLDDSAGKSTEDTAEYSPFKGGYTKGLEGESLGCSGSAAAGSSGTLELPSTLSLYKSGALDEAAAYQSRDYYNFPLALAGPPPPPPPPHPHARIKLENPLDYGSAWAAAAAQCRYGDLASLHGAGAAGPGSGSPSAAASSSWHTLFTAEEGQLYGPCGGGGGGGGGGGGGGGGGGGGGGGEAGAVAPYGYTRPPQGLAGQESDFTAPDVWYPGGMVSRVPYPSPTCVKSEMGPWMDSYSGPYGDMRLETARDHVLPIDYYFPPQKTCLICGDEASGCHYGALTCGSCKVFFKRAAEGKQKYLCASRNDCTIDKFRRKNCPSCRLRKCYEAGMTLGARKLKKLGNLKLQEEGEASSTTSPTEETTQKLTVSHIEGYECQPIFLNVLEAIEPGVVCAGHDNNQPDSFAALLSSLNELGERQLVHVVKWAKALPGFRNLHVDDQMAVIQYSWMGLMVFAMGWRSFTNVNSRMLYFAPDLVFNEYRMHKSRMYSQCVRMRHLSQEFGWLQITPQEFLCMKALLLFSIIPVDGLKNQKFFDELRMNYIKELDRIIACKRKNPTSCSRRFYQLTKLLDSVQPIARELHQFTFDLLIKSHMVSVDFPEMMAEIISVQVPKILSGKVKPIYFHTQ
In short: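 Stable HEK293T line carries AR and SRC-1 each linked to a Venus fragment; chemicals are applied for 16 h, cells imaged at two wavelengths, and the 488 nm nucleus/cytoplasm ratio is taken as the signal, rising relative to DMSO.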

[2] = target: Androgen Receptor/SRC-1 Co-activator, AR (gene 367) (UniProt P10275); assay: OT_AR_ARSRC1_0480: Odyssey Thera (OT) 8-hour HEK293T Protein-Complementation Assay for Androgen Receptor/SRC-1 Co-activator (AID 2283354);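 note: hits raise the complementation signal above DMSO so AC50 marks enhancers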
In short: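 Split-Venus PCA, stable HEK293T, AR/SRC-1 fusions; 8 h exposure. Readout: 488nm N/C fluorescence ratio, ≥400 cells/image; fitted upward vs DMSO baseline.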

[3] = target: Estrogen receptor beta (Homo sapiens) (UniProt Q92731); assay: OT_ER_ERbERb_0480: Odyssey Thera (OT) 8-hour HEK293T Protein-Complementation Assay for Estrogen Receptor-beta/-beta Homodimer (AID 2283357);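 note: active means signal gain over DMSO baseline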
Chain of Estrogen receptor beta (Homo sapiens) (Q92731 whole entry, looked up, the tested form may be a part): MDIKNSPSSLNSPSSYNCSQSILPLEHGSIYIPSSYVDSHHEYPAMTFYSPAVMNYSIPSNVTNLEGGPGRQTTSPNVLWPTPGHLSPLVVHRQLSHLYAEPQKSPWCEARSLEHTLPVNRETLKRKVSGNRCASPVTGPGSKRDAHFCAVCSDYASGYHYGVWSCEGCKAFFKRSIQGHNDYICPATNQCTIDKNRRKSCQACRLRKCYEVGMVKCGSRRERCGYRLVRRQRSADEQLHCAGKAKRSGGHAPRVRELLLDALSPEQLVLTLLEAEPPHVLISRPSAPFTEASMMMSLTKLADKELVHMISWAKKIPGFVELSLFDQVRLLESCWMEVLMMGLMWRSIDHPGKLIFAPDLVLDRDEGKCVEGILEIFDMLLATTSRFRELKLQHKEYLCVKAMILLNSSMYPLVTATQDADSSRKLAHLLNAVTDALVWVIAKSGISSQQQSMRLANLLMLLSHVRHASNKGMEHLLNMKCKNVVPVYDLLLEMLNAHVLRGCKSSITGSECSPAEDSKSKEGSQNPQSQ
In short: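 Homodimerization of ER-beta LBD measured by protein-fragment complementation in HEK293T; 8 h dosing; fixed, Draq5 counterstain; fluorescence intensity gain over DMSO baseline, positive fitting direction; laser scanning cytometry.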

[4] = target: rat Peripheral-type Benzodiazepine Receptor (PBR), Tspo (gene 24230) (UniProt P16257); assay: NVS_MP_rPBR: NovaScreen (NVS) Membrane Protein Assay for rat Peripheral-type Benzodiazepine Receptor (PBR) (AID 2283335)
Chain of rat Peripheral-type Benzodiazepine Receptor (PBR), Tspo (gene 24230) (P16257 whole entry, looked up): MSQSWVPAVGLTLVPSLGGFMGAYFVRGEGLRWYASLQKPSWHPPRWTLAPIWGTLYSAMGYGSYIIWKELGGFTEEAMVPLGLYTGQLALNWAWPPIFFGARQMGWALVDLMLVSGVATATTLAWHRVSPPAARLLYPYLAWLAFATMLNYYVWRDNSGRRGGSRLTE
In short: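 Competitive displacement of specific radioligand from rat kidney membrane PBR, read by filtration and scintillation after 1 h. Compounds first tested at 25 uM in duplicate, then in concentration series; signal loss relative to DMSO.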

[5] = target: Retinoic acid receptor alpha (Homo sapiens) (UniProt P10276); assay: NVS_NR_hRAR_Antagonist: NovaScreen (NVS) Nuclear Receptor Binding Assay for human Retinoic Acid Alpha Receptor Antagonism (RAR) (AID 2283358)
Chain of Retinoic acid receptor alpha (Homo sapiens) (P10276 whole entry, looked up): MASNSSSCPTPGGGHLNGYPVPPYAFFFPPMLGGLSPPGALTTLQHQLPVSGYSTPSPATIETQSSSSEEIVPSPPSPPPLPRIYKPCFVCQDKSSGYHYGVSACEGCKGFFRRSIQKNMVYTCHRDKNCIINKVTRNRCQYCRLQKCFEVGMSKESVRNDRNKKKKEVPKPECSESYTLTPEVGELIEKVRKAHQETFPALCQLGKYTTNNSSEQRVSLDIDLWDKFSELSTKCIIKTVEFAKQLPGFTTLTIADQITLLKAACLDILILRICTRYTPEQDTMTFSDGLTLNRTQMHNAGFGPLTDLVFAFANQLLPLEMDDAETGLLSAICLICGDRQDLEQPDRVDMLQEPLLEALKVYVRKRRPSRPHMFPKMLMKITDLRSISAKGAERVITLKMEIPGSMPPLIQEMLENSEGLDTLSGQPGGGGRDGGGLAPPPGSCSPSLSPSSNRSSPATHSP
In short: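 Read-out: time-resolved FRET binding signal, 2 h post-dose, cell-free extracted protein. Antagonism scored as signal loss versus DMSO negative control. Primary single-concentration screen at 25 uM in duplicate; concentration series for actives.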

[6] = target: human Peroxisome Proliferator-activated Receptor alpha (PPARa), PPARA (gene 5465) (UniProt Q07869); assay: NVS_NR_hPPARa: NovaScreen (NVS) Nuclear Receptor Binding Assay for human Peroxisome Proliferator-activated Receptor alpha (PPARa) (AID 2283359);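 note: activity means loss of TR-FRET signal versus DMSO baseline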
Chain of human Peroxisome Proliferator-activated Receptor alpha (PPARa), PPARA (gene 5465) (Q07869 whole entry, looked up): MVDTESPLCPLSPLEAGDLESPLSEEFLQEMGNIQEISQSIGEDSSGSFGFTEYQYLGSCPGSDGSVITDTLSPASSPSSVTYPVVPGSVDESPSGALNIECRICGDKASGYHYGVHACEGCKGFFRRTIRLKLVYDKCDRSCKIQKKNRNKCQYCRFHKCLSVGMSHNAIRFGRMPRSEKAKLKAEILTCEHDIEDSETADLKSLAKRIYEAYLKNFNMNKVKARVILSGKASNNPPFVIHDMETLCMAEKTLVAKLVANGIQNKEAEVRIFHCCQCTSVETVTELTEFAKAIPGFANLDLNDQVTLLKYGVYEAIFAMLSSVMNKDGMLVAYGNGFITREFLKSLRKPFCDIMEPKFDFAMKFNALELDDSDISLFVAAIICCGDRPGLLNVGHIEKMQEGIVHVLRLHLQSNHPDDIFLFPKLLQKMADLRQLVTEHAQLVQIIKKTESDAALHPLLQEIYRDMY
In short: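 TR-FRET signal measured at 1 h post-dosing; loss-of-signal versus DMSO negative control taken as activity. Extracted gene-protein, cell-free format. Initial single-point duplicates at 25 uM, then concentration-response retests.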

[7] = target: human Thyroid Receptor Alpha (TRa), THRA (gene 7067) (UniProt P10827); assay: NVS_NR_hTRa_Antagonist: NovaScreen (NVS) Nuclear Receptor Binding Assay for human Thyroid Receptor Alpha Antagonism (TRa) (AID 2283362);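 note: activity is loss of signal relative to DMSO baseline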
Chain of human Thyroid Receptor Alpha (TRa), THRA (gene 7067) (P10827 whole entry, looked up): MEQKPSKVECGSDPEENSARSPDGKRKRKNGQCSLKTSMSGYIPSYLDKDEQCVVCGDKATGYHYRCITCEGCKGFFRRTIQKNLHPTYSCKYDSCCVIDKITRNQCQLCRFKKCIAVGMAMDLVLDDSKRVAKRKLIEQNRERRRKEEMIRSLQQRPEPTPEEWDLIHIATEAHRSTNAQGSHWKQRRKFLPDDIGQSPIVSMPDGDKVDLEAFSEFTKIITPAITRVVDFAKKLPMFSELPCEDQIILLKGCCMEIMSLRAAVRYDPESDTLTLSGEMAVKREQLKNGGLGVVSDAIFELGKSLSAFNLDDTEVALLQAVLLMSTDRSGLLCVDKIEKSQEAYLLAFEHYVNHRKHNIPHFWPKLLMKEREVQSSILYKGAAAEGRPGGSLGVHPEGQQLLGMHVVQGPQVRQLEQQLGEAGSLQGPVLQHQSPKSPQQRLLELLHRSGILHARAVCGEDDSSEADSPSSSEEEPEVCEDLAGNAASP
In short: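 Actives from a duplicate 25 uM single-point screen were retested in concentration series. The cell-free antagonist-format binding assay was read by AlphaLISA chemiluminescence at 1 h, scored as signal loss relative to DMSO.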

[8] = target: Glucocorticoid receptor (Homo sapiens) (UniProt P04150); assay: NVS_NR_hGR: NovaScreen (NVS) Nuclear Receptor Binding Assay for human Glucocorticoid Receptor (GR) (AID 2283363);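 note: activity is loss of specific radioligand binding signal relative to DMSO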
Chain of Glucocorticoid receptor (Homo sapiens) (P04150 whole entry, looked up): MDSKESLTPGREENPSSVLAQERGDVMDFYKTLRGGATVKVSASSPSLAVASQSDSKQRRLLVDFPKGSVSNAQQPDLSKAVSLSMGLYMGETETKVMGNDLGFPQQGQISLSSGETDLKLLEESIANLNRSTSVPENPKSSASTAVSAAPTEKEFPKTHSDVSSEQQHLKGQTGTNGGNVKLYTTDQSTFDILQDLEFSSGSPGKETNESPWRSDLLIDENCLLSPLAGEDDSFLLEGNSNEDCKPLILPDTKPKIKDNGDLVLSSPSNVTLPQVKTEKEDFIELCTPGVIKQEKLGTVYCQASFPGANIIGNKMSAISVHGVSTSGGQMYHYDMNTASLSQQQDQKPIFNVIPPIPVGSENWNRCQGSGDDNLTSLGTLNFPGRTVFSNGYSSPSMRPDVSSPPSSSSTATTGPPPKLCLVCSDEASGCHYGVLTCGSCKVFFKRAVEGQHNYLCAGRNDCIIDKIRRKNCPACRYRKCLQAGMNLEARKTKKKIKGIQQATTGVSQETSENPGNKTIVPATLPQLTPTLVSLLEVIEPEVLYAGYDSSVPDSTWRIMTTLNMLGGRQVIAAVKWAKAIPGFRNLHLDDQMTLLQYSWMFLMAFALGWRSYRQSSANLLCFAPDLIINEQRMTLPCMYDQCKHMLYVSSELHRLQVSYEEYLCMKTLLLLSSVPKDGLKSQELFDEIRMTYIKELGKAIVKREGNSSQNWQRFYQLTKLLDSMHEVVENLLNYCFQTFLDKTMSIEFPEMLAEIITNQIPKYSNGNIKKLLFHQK
In short: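 Filter scintillation readout of tritiated/iodinated radioligand displaced by test chemical; cell-free extracted protein; 16 h. DMSO = negative control/baseline. Duplicate single-point 25 uM screen, then concentration-response on actives.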

[9] = target: Retinoic acid receptor alpha (Homo sapiens) (UniProt P10276); assay: NVS_NR_hRARa_Agonist: NovaScreen (NVS) Nuclear Receptor Binding Assay for human Retinoic Acid Alpha Receptor Agonism (RAR) (AID 2283361)
In short: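 TR-FRET signal, 2 h post-dosing; cell-free extracted protein; DMSO = baseline, positive fitting direction; 25 uM single-point duplicate, then concentration series for actives.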

[10] = target: Estrogen receptor (Homo sapiens) (UniProt P03372); assay: OT_ER_ERaERa_1440: Odyssey Thera (OT) 24-hour HEK293T Protein-Complementation Assay for Estrogen Receptor-alpha/-alpha Homodimer (AID 2283349);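 note: hits raise fluorescence above DMSO for agonists and antagonists alike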
Chain of Estrogen receptor (Homo sapiens) (P03372 whole entry, looked up, the tested form may be a part): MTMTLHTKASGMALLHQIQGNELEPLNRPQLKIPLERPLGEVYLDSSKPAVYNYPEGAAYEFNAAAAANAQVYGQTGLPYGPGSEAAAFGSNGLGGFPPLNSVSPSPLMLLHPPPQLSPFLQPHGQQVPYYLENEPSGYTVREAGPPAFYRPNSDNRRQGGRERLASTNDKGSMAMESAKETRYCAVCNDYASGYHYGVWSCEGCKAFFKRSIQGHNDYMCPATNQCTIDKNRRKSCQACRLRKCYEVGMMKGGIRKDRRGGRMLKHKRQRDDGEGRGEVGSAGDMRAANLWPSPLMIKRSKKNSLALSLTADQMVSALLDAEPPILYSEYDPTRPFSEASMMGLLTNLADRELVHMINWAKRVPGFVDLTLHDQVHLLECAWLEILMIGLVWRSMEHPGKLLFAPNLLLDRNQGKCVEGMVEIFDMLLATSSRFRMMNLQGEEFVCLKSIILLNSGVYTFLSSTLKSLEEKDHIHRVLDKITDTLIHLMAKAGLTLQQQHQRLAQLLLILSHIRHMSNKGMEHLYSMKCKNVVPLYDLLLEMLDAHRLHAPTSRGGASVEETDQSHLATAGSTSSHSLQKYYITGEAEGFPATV
In short: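 Cells (HEK293T) carrying the fragment-tagged ERα LBD (aa 310-547) pair are treated with chemical for 24 hours. Nuclear and/or cytoplasmic fluorescence is then quantified on a laser scanning cytometer. Activity is scored as signal gain against DMSO.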

[11] = target: Estrogen receptor (Homo sapiens) (UniProt P03372); assay: OT_ER_ERaERa_0480: Odyssey Thera (OT) 8-hour HEK293T Protein-Complementation Assay for Estrogen Receptor-alpha/-alpha Homodimer (AID 2283351);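 note: rise in fluorescence from reassembled reporter fragments on ERα LBD homodimer in nucleus or whole cell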
In short: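 Cells were treated for 8 hours, then imaged on a laser scanning plate cytometer. Complementation of reporter fragments fused to the human ERα ligand-binding domain (residues 310-547) in HEK293T gave fluorescence, and gain of signal over vehicle was fitted.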

[12] = target: T1, Estrogen receptor (Homo sapiens) + Estrogen receptor beta (Homo sapiens) (UniProt P03372+Q92731); assay: OT_ER_ERaERb_0480: Odyssey Thera (OT) 8-hour HEK293T Protein-Complementation Assay for Estrogen Receptor-alpha/-beta Heterodimer (AID 2283352)
T1 sequence (P03372 whole entry, looked up, the tested form may be a part): as above
T1 sequence (Q92731 whole entry, looked up, the tested form may be a part): as the sequence (Q92731 whole entry, looked up, the tested form may be a part) above
In short: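 Fluorescence increase from reconstituted reporter fragments, quantified by laser scanning cytometer, reflects ER-alpha/ER-beta heterodimer formation in human HEK293T cells. Exposure 8 h; positive-direction fitting against DMSO vehicle.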

[13] = target: T1, Estrogen receptor (Homo sapiens) + Estrogen receptor beta (Homo sapiens); assay: OT_ER_ERaERb_1440: Odyssey Thera (OT) 24-hour HEK293T Protein-Complementation Assay for Estrogen Receptor-alpha/-beta Homodimer (AID 2283356);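 note: heteromer of ER alpha and ER beta binding domains; hits raise reporter fluorescence and both agonists and antagonists give an increase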
In short: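 Fragment complementation between ER alpha (310-547) and ER beta (263-489) ligand-binding domains in HEK293T cells; signal read 24 h post-dosing by laser scanning cytometer. Gain of fluorescence relative to DMSO fitted.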

CCc1ccc(O)cc1
outcome [1]: inactive
outcome [2]: inactive
outcome [3]: inactive

CCCCCCC(=O)c1ccccc1
outcome [3]: inactive

Cc1ccc(S(=O)(=O)Oc2ccc(N=Nc3ccc(-c4ccc(N=Nc5c(O)ccc6cc(S(=O)(=O)O)cc(S(=O)(=O)O)c56)c(C)c4)cc3C)cc2)cc1
AC50 [4]: 0.118 µM (active)
outcome [1]: inactive
outcome [2]: inactive
outcome [3]: inactive
outcome [5]: inactive
outcome [6]: inactive
AC50 [7]: 3.09 µM (active)
AC50 [8]: 0.548 µM (active)

Nc1ccc(N)c2c1C(=O)c1ccccc1C2=O
AC50 [1]: 35.3 µM (active)
outcome [2]: inactive
outcome [3]: inactive
outcome [7]: inactive

Cc1cc(=O)oc2cc(N(C)C)ccc12
AC50 [4]: 25 µM (active)
AC50 [9]: 14.6 µM (active)

Nc1ccccc1[N+](=O)[O-]
outcome [3]: inactive

CCCCC1CCC(O)CC1 (centres undefined)
outcome [1]: inactive
outcome [2]: inactive

CC(C)Nc1nc(N)nc(Cl)n1
outcome [3]: inactive

OCc1cccc(Oc2ccccc2)c1
outcome [1]: inactive
outcome [2]: inactive
AC50 [3]: 47.7 µM (active)

CC(C)CCCCCCc1ccc(OCCOCCO)cc1
outcome [10]: inactive
outcome [11]: inactive
AC50 [12]: 33.8 µM (active)
outcome [1]: inactive
AC50 [13]: 36.5 µM (active)
AC50 [3]: 38.6 µM (active)

CCCCCCC(C)(C)S
outcome [3]: inactive

CC1CCC(C(C)C)C(O)C1 (centres undefined)
outcome [1]: inactive
outcome [2]: inactive
outcome [3]: inactive

CC(=O)O[C@@H]1CC2CCC1(C)C2(C)C (some centres undefined)
outcome [1]: inactive

CCOc1ccc(N=Nc2ccc(C=Cc3ccc(N=Nc4ccc(OCC)cc4)cc3S(=O)(=O)O)c(S(=O)(=O)O)c2)cc1
AC50 [4]: 5.82 µM (active)
AC50 [5]: 12.9 µM (active)
AC50 [6]: 9.11 µM (active)
AC50 [7]: 14.1 µM (active)
AC50 [8]: 3.4 µM (active)

COc1ccc(N=Nc2cc(C)c(N=Nc3ccc(S(=O)(=O)O)cc3)cc2OC)cc1
AC50 [4]: 0.0418 µM (active)
outcome [3]: inactive
AC50 [8]: 1.91 µM (active)
